Several values for one entry are separate records, joined by “and”; a condition that tells them apart may be missing. Equal entries are not always repeated. Some structures have more than one record in an assay (separate samples or runs), and their calls can disagree. Activity calls are given as the source filed them. How the source made its calls: active means hit-call score of the fitted dose curve at least 0.9, where 1 is the maximum; inactive means score below 0.9.
test: CCTE_Shafer_MEA_acute_firing_rate_mean: CCTE's Neural Acute Assay for Mean Firing Rate, Shafer Lab (AID 2284009);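 further: analyzed for loss of signal so actives lower firing rate relative to DMSO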
Summary of the method: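 Primary rat cortical neurons on 16-electrode MEA wells were exposed on DIV 13 or 15 to compound (0.03-40 uM). Spike counts per recording time, averaged over electrodes, were compared between 40-min baseline and 40-min post-exposure recordings as percent change.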

Row | SMILES | AC50 | outcome
1 | FC(F)C(F)(F)OCC(Cn1cncn1)c1ccc(Cl)cc1Cl (stereo not given) | 5.92 µM (active) | 
2 | C=C(C)[C@H]1Cc2c(ccc3c2O[C@@H]2COc4cc(OC)c(OC)cc4[C@@H]2C3=O)O1 | 2.85 µM (active) | 
3 | CC(=NC#N)N(C)Cc1ccc(Cl)nc1 |  | inactive
4 | COc1cc(OC)nc(Sc2cccc(Cl)c2C(=O)O)n1 |  | inactive
5 | CCCOCC(=Nc1ccc(Cl)cc1C(F)(F)F)n1ccnc1 | 0.571 µM (active) | 
6 | CCc1cccc(C)c1N(C(=O)CCl)C(C)COC (stereo not given) | 27 µM (active) | 
7 | CC(C)[C@H](C(=O)O[C@H](C#N)c1cccc(Oc2ccccc2)c1)c1ccc(Cl)cc1 |  | inactive
8 | CCOP(=S)(Oc1cnc(C(C)(C)C)nc1)OC(C)C (stereo not given) | 15.5 µM (active) | 
9 | CN1COCN(Cc2cnc(Cl)s2)C1=N[N+](=O)[O-] |  | inactive
10 | CCOC(=O)CC(SP(=O)(OC)OC)C(=O)OCC (stereo not given) |  | inactive
11 | Nc1c(Cl)cc([N+](=O)[O-])cc1Cl |  | inactive
12 | CSC1=N[C@@](C)(c2ccccc2)C(=O)N1Nc1ccccc1 | 5.76 µM (active) | inactive
13 | C#CCC1=C(C)C(OC(=O)C2C(C=C(C)C)C2(C)C)CC1=O (stereo not given) | 27.4 µM (active) | 
14 | O=C(O)c1cc(Oc2ccc(C(F)(F)F)cc2Cl)ccc1[N+](=O)[O-] |  | inactive
15 | C[N+]1(C)CCCCC1 |  | inactive
16 | CN(C)NC(=O)CCC(=O)O |  | inactive
17 | CCOP(=O)(NC(C)C)Oc1ccc(SC)c(C)c1 (stereo not given) | 10.2 µM (active) | 

Row | SMILES | AC50 | outcome
18 | CC[C@H](C)[C@H]1O[C@]2(C=C[C@@H]1C)C[C@@H]1C[C@@H](C/C=C(\C)[C@@H](O[C@H]3C[C@H](OC)[C@@H](O[C@H]4C[C@H](OC)[C@@H](NC)[C@H](C)O4)[C@H](C)O3)[C@@H](C)/C=C/C=C3\CO[C@@H]4[C@H](O)C(C)=C[C@@H](C(=O)O1)[C@]34O)O2 | 4.94 nM (active) and 26.8 nM (active) | 
19 | N#CSCSC#N |  | inactive
20 | CCOP(=S)(OCC)SCCSCC |  | inactive
21 | COP(=O)(NC(C)=O)SC (stereo not given) |  | inactive
22 | CCOP(=S)(OCC)Oc1ccc2c(C)c(Cl)c(=O)oc2c1 | 1.85 µM (active) | 
23 | O=[N+]([O-])c1cc(C(F)(F)F)c(Cl)c([N+](=O)[O-])c1Nc1ncc(C(F)(F)F)cc1Cl | 0.35 µM (active) | 
24 | CNC(=O)ON=C(SC)C(=O)N(C)C |  | inactive
25 | CN(C)[C@@H]1C(=O)C(C(N)=O)=C(O)[C@@]2(O)C(=O)C3=C(O)c4c(O)cccc4[C@@](C)(O)[C@H]3[C@H](O)[C@@H]12 |  | inactive
26 | CC(C)=CC1C(C(=O)OCN2C(=O)C3=C(CCCC3)C2=O)C1(C)C (stereo not given) |  | inactive
27 | CC(COc1ccc(Oc2ccccc2)cc1)Oc1ccccn1 (stereo not given) | 20 µM (active) | 
28 | CON=C(C(=O)OC)c1ccccc1CON=C(C)c1cccc(C(F)(F)F)c1 | 0.183 µM (active) | 
29 | CCc1cnc(C2=NC(C)(C(C)C)C(=O)N2)c(C(=O)O)c1 (stereo not given) |  | inactive
30 | CC(C)N(C(=O)SCC(Cl)=C(Cl)Cl)C(C)C | 8.79 µM (active) and 5.81 µM (active) | 
31 | COP(=O)(OC)C(O)C(Cl)(Cl)Cl (stereo not given) |  | inactive
32 | Cc1ccn2nc(S(=O)(=O)Nc3c(F)cccc3F)nc2n1 |  | inactive
33 | CC1=NNC(=O)N(/N=C/c2cccnc2)C1 |  | inactive
34 | C[Si](Cn1cncn1)(c1ccc(F)cc1)c1ccc(F)cc1 | 4.69 µM (active) | 
